Screens as filed in PubChem BioAssay.
This is a sample that favours compounds with a hit; in the whole collection about 4.5% have one here.
EBNA-1 inhibitor: blocks EBNA-1 binding to DNA; EBNA-1 DNA binding, fluorescence polarization; inhibition, % at 14.8 µM; actives 0.34% (n = 300,000); in the data active means inhibition above about 28%
NR3A LBD binder: modulators (binders) of human NR3A ligand-binding domain. NR3A LBD differential scanning fluorimetry, Tm shift; 0% = protein alone, 100% = glycine-bound protein. Tm shift relative to glycine control, % at 25 µM. actives 2.5% (n = 340,000). AID 1259313;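 active means melting temperature shift of at least 10% of the positive control shift, at one fixed dose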
dFosB activator: mouse delta FosB homodimer activation; actives 0.99% (n = 340,000); purified delta FosB, TAMRA-CDK5 oligo fluorescence polarization; percent of positive-control signal above neutral wells; activation, % at 25 µM;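 active means mean activation above about 17%, with every replicate also reaching it, limit read from the data, passing the limit was not always enough; inconclusive means only one of the two conditions met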
Target sequence (P13346 whole entry, looked up): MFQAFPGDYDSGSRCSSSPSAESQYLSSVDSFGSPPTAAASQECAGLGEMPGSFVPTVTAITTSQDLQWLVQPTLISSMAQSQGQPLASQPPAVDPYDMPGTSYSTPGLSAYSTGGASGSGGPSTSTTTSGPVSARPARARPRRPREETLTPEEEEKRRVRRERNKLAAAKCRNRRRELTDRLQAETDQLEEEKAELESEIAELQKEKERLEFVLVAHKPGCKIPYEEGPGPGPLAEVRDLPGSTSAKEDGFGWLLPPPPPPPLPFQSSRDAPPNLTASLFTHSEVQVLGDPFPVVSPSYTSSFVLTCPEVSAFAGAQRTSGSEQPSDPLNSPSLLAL
Rpn11 block: blocks the human proteasome subunit Rpn11 | human 26S proteasome, Ub4-pepOG fluorescence polarization; 20S core pre-blocked with epoxomicin | inhibition, % at 20 µM | actives 0.59% (n = 360,000);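 active means inhibition at 20 µM, scaled to each plate's controls, above about 33%, limit read from the data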
ZTA DNA inh: ZTA (EBV) inhibition in EBNA-1 counter-screen; ZTA-DNA binding, fluorescence polarization; inhibition, % at 11 µM; actives 0.15% (n = 320,000); AID 2234; in the data active means inhibition above about 33%
Target sequence (P03206 whole entry, looked up): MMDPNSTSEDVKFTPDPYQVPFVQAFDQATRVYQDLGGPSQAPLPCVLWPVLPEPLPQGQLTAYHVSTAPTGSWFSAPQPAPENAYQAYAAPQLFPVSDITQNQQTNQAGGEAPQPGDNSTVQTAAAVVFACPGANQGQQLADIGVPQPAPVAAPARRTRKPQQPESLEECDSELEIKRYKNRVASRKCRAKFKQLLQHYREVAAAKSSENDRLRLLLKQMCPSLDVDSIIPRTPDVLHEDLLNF
TPT1 inhibitor: C. albicans TPT1 enzyme inhibition; recombinant caTPT1, FP RNA substrate dephosphorylation; inhibition, % at 5 µM; actives 0.81% (n = 300,000); AID 1962;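 active means inhibition above the mean of all tested compounds plus 3 SD, set per screening campaign, cut at about 24% in these data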
Large screens that a line does not name were inactive.

Cc1ccsc1C(=O)OCC(=O)NCc1cccs1	none (no result: EBNA-1 inhibitor, NR3A LBD binder, dFosB activator, ZTA DNA inh, TPT1 inhibitor)
O=C(NCc1cccc(F)c1)c1ccc(N2C(=O)Cn3c(cc4sccc43)C2=O)cc1	NR3A LBD binder 17
Cc1ccccc1Nc1nc(N)nc(CSc2nc3ccccc3s2)n1	none
Cc1c(CCCN)c2ccccc2n1Cc1ccccc1	none
CCOc1ccc(S(=O)(=O)N2c3ccccc3CC2C)cc1 (stereo unspecified)	NR3A LBD binder 14
Cc1ccnc(Nc2nc(-c3ccc(O)cc3O)cs2)c1	NR3A LBD binder 40.0
CC(C)c1cc(C(=O)NNC(=S)NCc2ccco2)c(O)c(C(C)C)c1	NR3A LBD binder 19
O=C(Nc1ccccc1)Nc1cccc(C(F)(F)F)c1	NR3A LBD binder 27
NNC(=O)CSc1ncc(-c2ccccc2)[nH]1	none
Fc1ccc(F)c(CNc2ncnc3cc(Cl)ccc23)c1	none
Cc1ccc(CSCC(=O)NCc2cccs2)cc1	none
Cc1ccc(S(=O)(=O)Nc2ccccc2CNc2ccc(Br)cn2)cc1	NR3A LBD binder 14
N/C(=N\S(=O)(=O)c1cc(C(F)(F)F)cc(C(F)(F)F)c1)c1ccncc1	NR3A LBD binder 14.5
COc1cc(/C=N/NC(=O)c2ccncc2)ccc1OCC(=O)Nc1ccc(C)c(C)c1	NR3A LBD binder 12
Cc1ccc2c(c1)c1nnc(SCC(=O)Nc3ccc(N(C)C)cc3)nc1n2CC(=O)O	none
CCOc1ccc(NC(=O)CN2C(=O)CCSc3ccc(S(=O)(=O)N4CCCC4)cc32)cc1	dFosB activator 37
Fc1ccc(-c2cc3nc(-c4ccccc4)cc(N4CCN(CCN5CCOCC5)CC4)n3n2)cc1	dFosB activator 20 (no result: EBNA-1 inhibitor, ZTA DNA inh, TPT1 inhibitor)
O=C(NNS(=O)(=O)c1ccc(Br)cc1)NC1CCCCC1	NR3A LBD binder 13.0
O=C(CNC(=O)c1ccc2c(c1)OCO2)N/N=C/c1cc(Br)ccc1O	dFosB activator 62
Cc1ccc(C(=O)NCC(=O)NCCc2ccc(S(N)(=O)=O)cc2)s1	none
O=C(Nc1ccccc1)Nc1cc([N+](=O)[O-])ccc1F	NR3A LBD binder 20
CCC1CCCCN1S(=O)(=O)c1ccc(C(=O)Nc2nnc(C3=COCCO3)o2)cc1 (stereo unspecified)	none
CCCCCCCCSc1nnc(CSc2nc3nc(C)cc(C)n3n2)o1	none
O=C(COC(=O)c1c2c(nc3ccccc13)/C(=C/c1cccc([N+](=O)[O-])c1)CCC2)NC1CCS(=O)(=O)C1 (stereo unspecified)	NR3A LBD binder 10.9
O=C(CSc1nc2[nH]ncc2c(=O)[nH]1)Nc1ccc(Cl)cc1	NR3A LBD binder 25
COc1ccc(-c2cccc3c2C2CC3CCN2C(=O)OCc2ccccc2)cc1 (stereo unspecified)	none (no result: EBNA-1 inhibitor, ZTA DNA inh, TPT1 inhibitor)
COc1cc(C(=O)N/N=C/c2ccc(OC)c(CN3CCN(c4ccc(F)cc4)CC3)c2)ccc1O	dFosB activator 39
CC(=O)c1cccc(CN2CCN(CC(C)C)C(CCO)C2)c1 (stereo unspecified)	none
CCOc1ccc(NC(=O)c2sc3nc(C)nc(N4CCOCC4)c3c2C)cc1	NR3A LBD binder 16.5
Cc1cc(NC(=O)CSc2nc(-c3ccccc3Cl)nc3c2c(=O)n(C)c(=O)n3C)no1	none
COc1cc(Cl)ccc1OCc1cc(C(=O)N2C[C@H]3CC[C@H]2C3)no1	NR3A LBD binder 13
O=S(=O)(NC1CCCCC1)c1ccc(Br)cc1	none
O=C(/C=C/c1ccc(S(=O)(=O)N2CCOCC2)cc1)Nc1cc(F)ccc1F	NR3A LBD binder 32 (no result: EBNA-1 inhibitor, ZTA DNA inh, TPT1 inhibitor)
CCOC(=O)NN1C(=O)c2ccccc2NC1c1ccc(OC)cc1OC (stereo unspecified)	none
COc1ccc2nc(NC(=O)CSc3nnc(C)n3N)sc2c1	none
CCOc1ccc(OCCC(=O)OCC(=O)NNC(=O)c2ccccc2)cc1	none (no result: NR3A LBD binder)
FC(F)(F)c1cccc(NC(=S)NC(c2ccccc2)c2ccccc2)c1	NR3A LBD binder 30
COC(=O)c1cc(S(=O)(=O)NC2CCCCC2)cn1C	none
O=C(c1cccc(S(=O)(=O)N2CCCc3ccccc32)c1)N1CCN(c2ccccc2)CC1	none (no result: EBNA-1 inhibitor, ZTA DNA inh, TPT1 inhibitor)
Cc1ccc(CNC(=O)C(=O)NCC2OCCN2C(=O)c2cccs2)cc1 (stereo unspecified)	NR3A LBD binder 15
C[C@H](CO)N1C[C@H](C)[C@@H](CN(C)C(=O)Nc2ccc(C(F)(F)F)cc2)Oc2ccc(NS(=O)(=O)c3cn(C)cn3)cc2C1=O	none (no result: EBNA-1 inhibitor, ZTA DNA inh, TPT1 inhibitor)
Cc1cccc(OCCNC(=S)NC(=O)c2cncc(Br)c2)c1	NR3A LBD binder 10
CCOc1ccc(OCCC(=O)OC(C)C(=O)Nc2ccc(C(C)=O)cc2)cc1 (stereo unspecified)	NR3A LBD binder 20
NC(=O)[C@H]1CC2(CC(c3cccc(NC(=O)CC(c4ccccc4)c4ccccc4)c3)=NO2)CN1C(=O)CC(c1ccccc1)c1ccccc1 (stereo partly specified)	NR3A LBD binder 17
Cc1ccnc(Nc2nc(-c3ccc(O)c(O)c3)cs2)c1	NR3A LBD binder 38.5
CCS(=O)(=O)N1CCC(NC(=O)C(Cc2ccc(OC)c(OC)c2)NC(C)=O)CC1 (stereo unspecified)	none
Cc1ccc(N=Nc2c(N)nn3c(N)c(C#N)c(C)nc23)cc1	NR3A LBD binder 26 (not shown: Rpn11 block)
Cc1nnc(SCC(=O)Nc2nsc(-c3ccccc3)n2)s1	none
NC(=O)c1ccsc1NC(=O)COC(=O)c1c(F)cccc1Cl	none (no result: EBNA-1 inhibitor, TPT1 inhibitor)
C[C@H]1CCC[C@@]2(O[C@H](CCO)C[C@@H](O)[C@@H]2O)O1	none
COc1ccc(NC(=O)COc2cccc(-n3cnnn3)c2)cc1	NR3A LBD binder 15.1
CCOc1ccc2oc(C(=O)NNC(=O)c3csc(N4CCOCC4)n3)c(C)c2c1	none
COc1ccc(C(=O)/C=C/c2cn(CN3CCN(C)CC3)c3ccccc23)cc1	NR3A LBD binder 36
COc1ccc(-c2nn(-c3ccccc3)cc2/C=N/NC(N)=S)cc1OC	NR3A LBD binder 19
O=C(Nc1ccc(Cl)c(Cl)c1)Nc1ccccc1O	NR3A LBD binder 466
O=C(C=Cc1ccccc1)Nc1ccccc1	none (no result: EBNA-1 inhibitor, ZTA DNA inh, TPT1 inhibitor)
Cc1cc(C)nc(NS(=O)(=O)c2ccc(NC(=O)CN3C(=O)S/C(=C\c4ccccc4)C3=O)cc2)n1	NR3A LBD binder 11
CCOc1cc(/C=C(\C#N)c2nc3ccccc3[nH]2)ccc1OC(C)C(=O)O (stereo unspecified)	none
Nc1nc(Cl)c(N)c(NCC2(CO)CC(CCc3ccccc3)C2)n1 (stereo unspecified)	none (no result: EBNA-1 inhibitor, ZTA DNA inh, TPT1 inhibitor)
CC(C)C[C@@H](C(=O)NCc1ccco1)N1C(=O)N2CCc3c([nH]c4ccccc34)[C@@]2(C)C1=O	none
Nc1c(C(=O)Nc2ccccc2)c2nc3ccccc3nc2n1-c1ccc(O)cc1	NR3A LBD binder 21
Cc1cccnc1NC(=O)CCc1nnc2ccc(N3CCC4(CC3)OCCO4)nn12	none
O=C(COC(=O)c1ccc(CO)cc1)Nc1ccc2ccccc2c1	none (no result: EBNA-1 inhibitor, TPT1 inhibitor)
O=C(N/N=C/c1c[nH]c2ccccc12)c1cc(Br)ccc1O	NR3A LBD binder 34
COc1ccc(CC(=O)N2CCC(n3nccc3NC(=O)C3CCOC3)CC2)cc1 (stereo unspecified)	none
